This note sets out measurements from PubChem BioAssay (EPA / NIEHS).

The AC50 is the concentration at which the activity in the assay is half-maximal.

Structures are written as SMILES. Where “and” joins values, the source holds several entries; their conditions need not be identical. Equal values may be shown once. Calls of active or inactive are those of the source. The calls were made as follows: active = hit-call score of the fitted dose curve at least 0.9, where 1 is the maximum; inactive = score below 0.9.

Read-out in test [1]: Matrix Metallopeptidase 1 (MMP1), MMP1 (gene 4312)
Briefly: BSK_MyoF_MMP1: BioMAP Diversity Plus: MyoF Assay for Matrix Metallopeptidase 1 (MMP1) Biomarker Activity (AID 2284268). The settings on record: primary human lung fibroblasts. In outline:
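Cells: human lung fibroblasts. Exposure: 24 h chemical dosing. Detection: ELISA for MMP1. Analysis: upward fitting against DMSO negative control.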

Read-out in test [2]: TIMP metallopeptidase inhibitor 1 (TIMP1), TIMP1 (gene 7076)
As to the kind of experiment: BSK_MyoF_TIMP1: BioMAP Diversity Plus: MyoF Assay for TIMP metallopeptidase inhibitor 1 (TIMP1) Biomarker Activity (AID 2284269). The settings on record: primary human lung fibroblasts. In a few lines: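 ELISA quantified TIMP-1 levels after 24 h dosing of primary human lung fibroblasts, with DMSO as baseline. Parallel SRB total protein staining (0.1% SRB after TCA fixation, 560 nm) flagged overt cytotoxicity.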

Read-out in test [3]: Matrix Metallopeptidase 1 (MMP1), MMP1 (gene 4312)
Briefly: BSK_BF4T_MMP1: BioMAP Diversity Plus: BF4T Assay for Matrix Metallopeptidase 1 (MMP1) Biomarker Activity (AID 2284270). The settings on record: primary human bronchial epithelial cells with fibroblasts. In a few lines:
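Co-culture of human bronchial epithelial cells and dermal fibroblasts; MMP-1 levels measured by ELISA 24 hours after chemical dosing, relative to DMSO. Cytotoxicity checked in parallel cultures by SRB total-protein staining.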

Read-out in test [4]: Matrix Metallopeptidase 3 (MMP3), MMP3 (gene 4314)
As to the kind of experiment: BSK_BF4T_MMP3: BioMAP Diversity Plus: BF4T Assay for Matrix Metallopeptidase 3 (MMP3) Biomarker Activity (AID 2284271). The settings on record: primary human bronchial epithelial cells with fibroblasts. In a few lines:
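Co-culture of human bronchial epithelial cells and dermal fibroblasts dosed 24 h; MMP-3 measured by ELISA, positive-direction fit versus DMSO. Cytotoxicity tracked by SRB total-protein staining (560 nm) in parallel cultures.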

Read-out in test [5]: Tissue plasminogen activator (tPA), PLAT (gene 5327)
As to the kind of experiment: BSK_BF4T_tPA: BioMAP Diversity Plus: BF4T Assay for Tissue plasminogen activator (tPA) Biomarker Activity (AID 2284272). The settings on record: primary human bronchial epithelial cells with fibroblasts. In outline:
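tPA level quantified by ELISA at 24 h post-treatment in bronchial epithelial/dermal fibroblast co-cultures, gain of signal scored against DMSO baseline. Parallel cultures stained with 0.1% SRB (560 nm) to flag overt cytotoxicity.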

Read-out in test [6]: Plasminogen Activator Inhibitor-1 (PAI1), SERPINE1 (gene 5054)
Briefly: BSK_BF4T_PAI1: BioMAP Diversity Plus: BF4T Assay for Plasminogen Activator Inhibitor-1 (PAI1) Biomarker Activity (AID 2284273). The settings on record: primary human bronchial epithelial cells with fibroblasts. In outline: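 Co-culture of human bronchial epithelial cells and dermal fibroblasts exposed to compound for 24 h. PAI-1 measured by ELISA; activity fitted in positive direction versus DMSO. Parallel SRB staining assessed overt cytotoxicity.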

The nature of test [7]: BSK_BF4T_SRB: Viability Assessment in the BioMAP Diversity Plus: BF4T Assay (AID 2284274). The settings on record: primary human bronchial epithelial cells with fibroblasts. In outline:
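Co-culture of human bronchial epithelial cells and dermal fibroblasts (BioMAP BF4T) exposed 24 h. Total protein by sulforhodamine B staining (0.1% SRB after 10% TCA fixation, 560 nm) in parallel cultures; fitted vs DMSO.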

Read-out in test [8]: urokinase Plasminogen Activator (uPA), PLAU (gene 5328)
Briefly: BSK_BF4T_uPA: BioMAP Diversity Plus: BF4T Assay for urokinase Plasminogen Activator (uPA) Biomarker Activity (AID 2284275). The settings on record: primary human bronchial epithelial cells with fibroblasts. In outline:
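Co-culture of human bronchial epithelial cells and dermal fibroblasts; uPA quantified by ELISA 24 hours after dosing, fitted relative to DMSO. Parallel SRB total-protein staining assessed overt cytotoxicity.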

Read-out in test [9]: Matrix Metallopeptidase 9 (MMP9), MMP9 (gene 4318)
As to the kind of experiment: BSK_BF4T_MMP9: BioMAP Diversity Plus: BF4T Assay for Matrix Metallopeptidase 9 (MMP9) Biomarker Activity (AID 2284276). The settings on record: primary human bronchial epithelial cells with fibroblasts. In outline:
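Co-culture of human bronchial epithelial cells and dermal fibroblasts dosed for 24 h; MMP-9 quantified by ELISA and fitted upward versus DMSO. Cytotoxicity monitored in parallel cultures by SRB total-protein staining at the biomarker time point.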

Read-out in test [10]: Interleukin-8 (IL8), CXCL8 (gene 3576)
Briefly: BSK_IMphg_IL8: BioMAP Diversity Plus: IMphg Assay for Interleukin-8 (IL8) Biomarker Activity (AID 2284277). The settings on record: primary human endothelial cells with macrophages. In outline: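 Co-culture of human venular endothelial cells and macrophages exposed to chemicals for 24 h; IL-8 quantified by ELISA and compared against the DMSO baseline, with SRB total-protein staining in parallel cultures for cytotoxicity.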

Read-out in test [11]: Intercellular Adhesion Molecule 1 (ICAM1), ICAM1 (gene 3383)
As to the kind of experiment: BSK_BE3C_ICAM1: BioMAP Diversity Plus: BE3C Assay for Intercellular Adhesion Molecule 1 (ICAM1) Biomarker Activity (AID 2284278).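 Also: cell-surface ICAM-1 protein level quantified by ELISA.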 The settings on record: primary human bronchial epithelial cells. In outline:
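Primary human bronchial epithelial cells were exposed to compound for 24 h, after which cell-surface ICAM-1 was quantified by ELISA. Activity was fitted in the gain-of-signal direction against DMSO as negative control and baseline.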

Read-out in test [12]: Interferon-inducible T-cell alpha chemoattractant (ITAC), CXCL11 (gene 6373)
As to the kind of experiment: BSK_BE3C_ITAC: BioMAP Diversity Plus: BE3C Assay for Interferon-inducible T-cell alpha chemoattractant (ITAC) Biomarker Activity (AID 2284279). The settings on record: primary human bronchial epithelial cells. In a few lines:
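ELISA for I-TAC in primary human bronchial epithelial cultures 24 h post-treatment, fitted relative to DMSO baseline in positive direction. Cytotoxicity checked in parallel cultures by sulforhodamine B protein staining.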

Read-out in test [13]: Interleukin-8 (IL8), CXCL8 (gene 3576)
As to the kind of experiment: BSK_BE3C_IL8: BioMAP Diversity Plus: BE3C Assay for Interleukin-8 (IL8) Biomarker Activity (AID 2284280). The settings on record: primary human bronchial epithelial cells. In outline: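 Primary human bronchial epithelial cells (BE3C system) exposed 24 h; IL-8 measured by ELISA and fitted in positive direction versus DMSO. Overt cytotoxicity assessed by SRB total-protein staining in parallel cultures.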

Read-out in another test: KRT18 (gene 3875)
Briefly: BSK_BE3C_Keratin818: BioMAP Diversity Plus: BE3C Assay for Keratin 818 Biomarker Activity (AID 2284282). The settings on record: primary human bronchial epithelial cells. In outline: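 Human primary bronchial epithelial cells in the BE3C system were exposed to test chemical for 24 h, then Keratin 8/18 was quantified by ELISA. Activity was fitted in the positive direction against DMSO as negative control and baseline.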

Read-out in test [14]: Matrix Metallopeptidase 9 (MMP9), MMP9 (gene 4318)
Briefly: BSK_BE3C_MMP9: BioMAP Diversity Plus: BE3C Assay for Matrix Metallopeptidase 9 (MMP9) Biomarker Activity (AID 2284283). The settings on record: primary human bronchial epithelial cells. In a few lines: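 ELISA read-out of MMP-9 after 24 h compound exposure of human lung bronchial epithelial primary cells (BE3C). Fit in gain direction vs DMSO negative control; total protein by SRB in parallel cultures flagged overt cytotoxicity.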

Read-out in test [15]: Plasminogen activator inhibitor-1 (PAI1), SERPINE1 (gene 5054)
Briefly: BSK_CASM3C_PAI1: BioMAP Diversity Plus: CASM3C Assay for Plasminogen activator inhibitor-1 (PAI1) Biomarker Activity (AID 2284284).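 Also: PAI-1 protein level measured by ELISA 24 h after dosing.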 The settings on record: primary human coronary artery smooth muscle cells.

Read-out in test [16]: Vascular cell adhesion molecule 1 (VCAM1), VCAM1 (gene 7412)
As to the kind of experiment: BSK_IMphg_VCAM1: BioMAP Diversity Plus: IMphg Assay for Vascular cell adhesion molecule 1 (VCAM1) Biomarker Activity (AID 2284286). The settings on record: primary human endothelial cells with macrophages. In outline:
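Human venular endothelial cells co-cultured with macrophages; VCAM-1 quantified by ELISA 24 h after dosing, fitted in the positive direction against DMSO. Cytotoxicity was checked in parallel cultures by SRB total-protein staining (0.1% SRB after 10% TCA fixation, 560 nm).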

Read-out in test [17]: Intercellular Adhesion Molecule 1 (ICAM1), ICAM1 (gene 3383)
As to the kind of experiment: BSK_hDFCGF_ICAM1: BioMAP Diversity Plus: hDFCGF Assay for Intercellular Adhesion Molecule 1 (ICAM1) Biomarker Activity (AID 2284287). The settings on record: primary human foreskin fibroblasts. In a few lines:
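Primary human foreskin fibroblasts (hDFCGF system) dosed with chemical; ICAM-1 quantified by ELISA at 24 h relative to DMSO. Parallel SRB total-protein staining to assess overt cytotoxicity.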

Read-out in test [18]: Interleukin-1 alpha (IL1a), IL1A (gene 3552)
As to the kind of experiment: BSK_IMphg_IL1a: BioMAP Diversity Plus: IMphg Assay for Interleukin-1 alpha (IL1a) Biomarker Activity (AID 2284290). The settings on record: primary human endothelial cells with macrophages. In a few lines:
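Human venular endothelial cells co-cultured with macrophages, IMphg system. IL-1α is measured by ELISA 24 h after dosing and fitted in the positive direction against DMSO. Cytotoxicity is assessed by SRB staining of parallel cultures.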

Read-out in test [19]: Macrophage colony-stimulating factor (MCSF), CSF1 (gene 1435)
Briefly: BSK_IMphg_MCSF: BioMAP Diversity Plus: IMphg Assay for Macrophage colony-stimulating factor (MCSF) Biomarker Activity (AID 2284293). The settings on record: primary human endothelial cells with macrophages. In a few lines: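 Co-culture of human venular endothelial cells and macrophages, 24 hours of chemical exposure. M-CSF quantified by ELISA, with parallel SRB total-protein staining for cytotoxicity; activity fitted relative to DMSO.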

For `OCCC(F)(F)C(F)(F)C(F)(F)C(F)(F)F`, the result in test [1], in test [2], in test [3], in test [4], in test [5] and in test [6] was inactive. Besides, the outcome in test [7], in test [8], in test [9], in test [10], in [11] and in test [12] was inactive. Further, the result (in test [13]; in the test with KRT18 (gene 3875); in [14]; in test [15]; in test [16]; in test [17]) was inactive. Also, the result in test [18] and in test [19] was inactive.
`C[Si](C)(C)C(F)(F)C(F)(F)C(F)(F)F`: the result in test [1], in test [2], in test [3], in test [4], in [5] and in [6] was inactive. Further, the result in test [7], in test [8], in [9], in test [10], in [11] and in [12] was inactive. In addition, the result (in [13]; with KRT18 (gene 3875); in [14]; in test [15]; in [16]; in test [17]) was inactive. Further, the outcome in test [18] and in test [19] was inactive.
Regarding `OCc1c[nH]c2ccccc12`, the AC50 in test [1] is 16.8 µM (active). Further, the result in test [2] was inactive.
As for `FC(F)=C(F)C(F)(F)C(F)(F)C(F)(F)C(F)(F)C(F)(F)C(F)(F)F`, the result in test [1], in test [2], in [3], in test [4], in test [5] and in test [6] was inactive. For the same compound, the outcome in test [7], in test [8], in test [9], in [10], in [11] and in test [12] was inactive. Moreover, the result (in [13]; with KRT18 (gene 3875); in test [14]; in [15]; in test [16]; in test [17]) was inactive. Further, the outcome in test [18] and in test [19] was inactive.
On to `O=C(Cl)C(F)(F)C(F)(F)C(F)(F)C(=O)Cl`, for which the result in test [1], in test [2], in test [3], in test [4], in test [5] and in test [6] was inactive. Also, the result in test [7], in test [8], in test [9], in test [10], in test [11] and in test [12] was inactive. The result (in test [13]; with KRT18 (gene 3875); in test [14]; in test [15]; in test [16]; in [17]) was inactive. The result in [18] and in [19] was inactive.
For `Cc1cccc(O)c1C`, the outcome in test [1] and in test [2] was inactive.
Consider `FC(F)(F)C(F)(F)C(F)(F)C(F)(F)C(F)(F)C(F)(F)I`, for which, in test [1], the AC50 was 14 µM (active) and 21.6 µM (active). For the same compound, the outcome in [2], in test [3], in [4], in test [5], in test [6] and in test [7] was inactive. Also, the result in test [8], in test [9], in [10], in test [11], in [12] and in test [13] was inactive. Further, the result (with KRT18 (gene 3875); in test [14]; in [15]; in [16]; in test [17]; in test [18]) was inactive. For the same compound, the outcome in test [19] was inactive.
